Each structure is given as a SMILES string. This is part of a sample that, as a whole, favours compounds with a hit. Of some 83,000 tested, about 20% had one in any assay.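 Single-concentration screen, 48 h exposure, 96-well plates. Endpoint: percent growth. Below 10 = active.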 Values without a mark were called inactive. Activity calls are given as the source filed them.

Test systems include BT-549 breast; MDA-MB-435 melanoma; SW-620 colon; MCF7 breast; HCT-116 colon; HCC-2998 colon; KM12 colon.
Holding throughout (assay): NCI-60 one-dose screen, 48 h (100 = growth as untreated, 0 = no growth, -100 = all killed)
Conditions in all cases: 10 µM unless noted

For the compound `CC(=O)[C@@H]1CC[C@]2(C(=O)O)CC[C@]3(C)[C@H](CC[C@@H]4[C@@]5(C)Cc6c([nH]c7ccccc67)C(C)(C)[C@@H]5CC[C@]43C)[C@@H]12`, the growth in the test on BT-549 breast is 71.9%; in the test on MDA-MB-435 melanoma, 81.2%; with SW-620 colon, 54.5%; in the test on MCF7 breast, 38.6%; with HCT-116 colon it was 43.5%; in the test on HCC-2998 colon, 80.5%. In the test with KM12 colon, the growth was 42.2%.

As for `CC(C)(C#N)c1cc(F)cc(C(=O)Nc2cc(Nc3ncccc3-c3ncnc4nc[nH]c34)ccc2F)c1`, the growth was 39.7% with BT-549 breast; 48% with MDA-MB-435 melanoma; 28.7% with SW-620 colon; 58.1% in the test on MCF7 breast; 19.2% in the test on HCT-116 colon; 27.3% with HCC-2998 colon. Moreover, in the test with KM12 colon, the growth was 36%.

Consider `COc1ccc(C2=NN(c3ccc(S(N)(=O)=O)cc3)C(c3ccc(Cl)cc3)C2)c(O)c1` (stereo not given), for which the growth in the test on BT-549 breast was 84.7%; with MDA-MB-435 melanoma it was 47.2%; in the test on SW-620 colon it was 76.2%; in the test on MCF7 breast, 28.2%; in the test on HCT-116 colon, 24.4%; in the test on HCC-2998 colon it was 60.6%. In addition, the growth in the test on KM12 colon is 41.3%.

Consider `Cc1nnc(/N=C2\NC(=O)/C(=C/c3ccc(N(C)C)cc3)S2)s1`, for which the growth in the test with BT-549 breast is 67.4%; in the test with MDA-MB-435 melanoma, 9.37% (active); in the test on SW-620 colon, 66.9%; in the test on MCF7 breast, 53.4%; with HCT-116 colon, 54.6%; in the test on HCC-2998 colon it was 85.5%. Moreover, in the test with KM12 colon, the growth is 46.1%.

Regarding `CCc1ccc(OCc2ccccc2C(=O)Nc2ccc3nc(C)cc(N)c3c2)cc1`, the growth in the test with BT-549 breast is -91.9% (active); in the test on MDA-MB-435 melanoma, -91.2% (active); in the test on SW-620 colon, -64.3% (active); in the test with MCF7 breast it was -70.2% (active); in the test with HCT-116 colon, -99.3% (active); in the test on HCC-2998 colon, -76.8% (active). For the same compound, the growth in the test with KM12 colon was -78.9% (active).

Take `C=C1C(=O)O[C@H]2[C@H]1CC/C(COC(=O)CCCCC(=O)OC/C1=C/CC[C@@]3(C)O[C@H]3[C@H]3OC(=O)C(=C)[C@@H]3CC1)=C\CC[C@@]1(C)O[C@@H]21`: the growth in the test with BT-549 breast was 61.1%; in the test with MDA-MB-435 melanoma, 56.2%; in the test with SW-620 colon, 25.1%; in the test with MCF7 breast, 21.3%; in the test on HCT-116 colon, 3.28% (active); in the test on HCC-2998 colon it was 100%. The growth in the test on KM12 colon is 90.6%.

Take `C#Cc1cccc(Nc2ncnc3ccc(NC(=O)c4ccccc4)cc23)c1`: the growth in the test on BT-549 breast is 74.6%; in the test on MDA-MB-435 melanoma, 84%; in the test on SW-620 colon, 100%; in the test on MCF7 breast, 72.1%; with HCT-116 colon it was 76%; in the test with HCC-2998 colon, 97.7%. The growth in the test on KM12 colon is 90%.

Consider `COc1ccc2c(c1)/C(=C1\S/C(=N/c3nnc(C)s3)NC1=O)C(=O)N2Cc1ccc(Cl)cc1`, for which the growth in the test on BT-549 breast was 54.6%; in the test on MDA-MB-435 melanoma it was 52.8%; in the test with SW-620 colon, 49.3%; in the test on MCF7 breast, 45.8%; with HCT-116 colon, 31.7%; with HCC-2998 colon, 34.2%. In addition, the growth with KM12 colon was 28.6%.

On to `COc1ccccc1Nc1nnc(-c2ccc(Cl)cc2)o1`, for which the growth in the test with BT-549 breast was 56.9%; with MDA-MB-435 melanoma, -5.9% (active); in the test with SW-620 colon, 20.9%; with MCF7 breast it was 17.1%; with HCT-116 colon, 34.1%; with HCC-2998 colon, 82%. Also, the growth in the test with KM12 colon is 23.9%.

Consider `C#Cc1ccccc1NC(=O)c1sc2nc3c(cc2c1N)CCCCCC3`, for which the growth with BT-549 breast is 37.3%; in the test with MDA-MB-435 melanoma, 74.5%; in the test with SW-620 colon, 27.6%; in the test on MCF7 breast, 58.4%; with HCT-116 colon it was 75.5%; in the test with HCC-2998 colon it was 104%. For the same compound, in the test with KM12 colon, the growth is 42.7%.

Regarding `CN(C)CCCn1c2c(c3cc(-c4ccco4)ccc3c1=O)C(=O)c1ccccc1-2`, the growth was 83.9% in the test on BT-549 breast; 66.6% in the test with MDA-MB-435 melanoma; 30.2% in the test on SW-620 colon; -21.6% (active) in the test with MCF7 breast; 26.6% in the test with HCT-116 colon; 71.7% with HCC-2998 colon. In addition, the growth in the test on KM12 colon is 44.4%.

On to `COc1cc(C2=NN(C(C)=O)C(c3cccc(Nc4ccnc5cc(C(F)(F)F)ccc45)c3)C2)cc(OC)c1OC` (stereo not given), for which the growth is 46.2% with BT-549 breast; 56.6% in the test with MDA-MB-435 melanoma; 66.1% with SW-620 colon; 37.9% with MCF7 breast; 48.4% with HCT-116 colon; 72.2% in the test on HCC-2998 colon. For the same compound, the growth with KM12 colon was 64.8%.

Consider `N#Cc1c(-c2ccc(F)cc2)nc(N=Nc2c(O)[nH]c3ccc(Cl)cc23)nc1N1CCOCC1`, for which the growth in the test with BT-549 breast is 71.4%; with MDA-MB-435 melanoma it was 67%; in the test on SW-620 colon, 68.9%; with MCF7 breast, 39.9%; in the test on HCT-116 colon it was 21.4%; in the test with HCC-2998 colon, 96.7%. In addition, the growth with KM12 colon was 48.5%.

Regarding `CCCn1cc(/C=N\N=C2\C(=O)Nc3ccc(C)cc32)c2ccccc21`, the growth is 63.5% in the test with BT-549 breast; -26.6% (active) with MDA-MB-435 melanoma; 36.7% in the test with SW-620 colon; 8.92% (active) in the test with MCF7 breast; 39.9% in the test with HCT-116 colon; 47% with HCC-2998 colon. For the same compound, the growth in the test with KM12 colon is 59.9%.

With `O=C(O)c1cc(N=Nc2ccc(-c3ccc(N=Nc4c(S(=O)(=O)O)cc5ccc(Nc6ccccc6)cc5c4O)cc3)cc2)ccc1O`, the growth in the test on BT-549 breast is 115%; in the test with MDA-MB-435 melanoma, 106%; with SW-620 colon, 102%; with MCF7 breast, 92.3%; in the test with HCT-116 colon, 105%; in the test with HCC-2998 colon, 89.8%. Also, the growth with KM12 colon was 99.6%.

Values taken from PubChem BioAssay (NCI).
